{
  "source": "the supplement of paper PMC8728848",
  "test_in_all_cases": "glycan array binding signal (z-score within array); higher = stronger binding",
  "settings_in_all_cases": "glycan notation: IUPAC condensed, linker removed",
  "key": {"[1]": {"target": "Gal(b1-4)GlcNAc(b1-6)[Gal(b1-4)GlcNAc(b1-3)]GalNAc", "procedure,_shortened": "(§1)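 From the Consortium for Functional Glycomics database, 3228 arrays were curated, keeping only those whose protein sequence was available. Binding is given as a within-array Z-score averaged across arrays sharing a protein sequence and across linkers. Negative Z-scores can be read as non-binding.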"}, "[2]": {"target": "Gal3S(b1-3)GalNAc", "procedure,_shortened": "as §1"}, "[3]": {"target": "Gal3S4S(b1-4)GlcNAc", "procedure,_shortened": "as §1"}, "[4]": {"target": "Gal3S6S(b1-4)GlcNAc", "procedure,_shortened": "as §1"}, "[5]": {"target": "GalNAc(b1-4)GlcNAc(b1-2)Man", "procedure,_shortened": "as §1"}, "[6]": {"target": "GlcNAc(a1-4)Gal(b1-4)GlcNAc(b1-3)Gal(b1-4)GlcNAc", "procedure,_shortened": "as §1"}, "[7]": {"target": "GlcNAc(b1-2)Man(a1-3)[GlcNAc(b1-2)Man(a1-6)]Man(b1-4)GlcNAc(b1-4)GlcNAc", "procedure,_shortened": "as §1"}, "[8]": {"target": "GlcNAc(b1-2)Man(a1-3)[GlcNAc(b1-2)Man(a1-6)]Man(b1-4)GlcNAc(b1-4)[Fuc(a1-6)]GlcNAc", "procedure,_shortened": "as §1"}, "[9]": {"target": "GlcNAc(b1-3)Gal(b1-4)GlcNAc(b1-3)Gal(b1-4)GlcNAc(b1-3)Gal(b1-4)GlcNAc(b1-3)Gal(b1-4)GlcNAc(b1-2)Man(a1-3)[GlcNAc(b1-3)Gal(b1-4)GlcNAc(b1-3)Gal(b1-4)GlcNAc(b1-3)Gal(b1-4)GlcNAc(b1-3)Gal(b1-4)GlcNAc(b1-2)Man(a1-6)]Man(b1-4)GlcNAc(b1-4)GlcNAc", "procedure,_shortened": "as §1"}, "[10]": {"target": "GlcNAc(b1-3)Gal(b1-4)GlcNAc(b1-3)Gal(b1-4)GlcNAc(b1-3)Gal(b1-4)GlcNAc(b1-3)Gal(b1-4)GlcNAc(b1-2)Man(a1-3)[GlcNAc(b1-3)Gal(b1-4)GlcNAc(b1-3)Gal(b1-4)GlcNAc(b1-3)Gal(b1-4)GlcNAc(b1-3)Gal(b1-4)GlcNAc(b1-2)Man(a1-6)]Man(b1-4)GlcNAc(b1-4)[Fuc(a1-6)]GlcNAc", "procedure,_shortened": "as §1"}, "[11]": {"target": "GlcNAc(b1-3)Gal(b1-4)GlcNAc(b1-3)GalNAc", "procedure,_shortened": "as §1"}, "[12]": {"target": "GlcNAc(b1-3)[GlcNAc(b1-6)]GalNAc", "procedure,_shortened": "as §1"}, "[13]": {"target": "GlcNAc(b1-6)GalNAc", "procedure,_shortened": "as §1"}, "[14]": {"target": "Kdn(a2-3)Gal(b1-4)Glc", "procedure,_shortened": "as §1"}, "[15]": {"target": "Man(a1-2)Man(a1-3)[Man(a1-6)]Man(a1-6)[Man(a1-2)Man(a1-3)]Man(b1-4)GlcNAc(b1-4)GlcNAc", "procedure,_shortened": "as §1"}, "[16]": {"target": "Man(a1-3)[Man(a1-6)]Man(b1-4)GlcNAc(b1-4)GlcNAc", "procedure,_shortened": "as §1"}, "[17]": {"target": "Neu5Ac(a2-3)Gal(b1-4)[Fuc(a1-3)]GlcNAc(b1-3)Gal(b1-4)GlcNAc", "procedure,_shortened": "as §1"}, "[18]": {"target": "Neu5Ac(a2-3)Gal6S(b1-4)[Fuc(a1-3)]GlcNAc", "procedure,_shortened": "as §1"}, "[19]": {"target": "Neu5Ac(a2-6)Gal(b1-3)GlcNAc(b1-3)[Gal(b1-4)GlcNAc(b1-6)]Gal(b1-4)Glc", "procedure,_shortened": "as §1"}, "[20]": {"target": "Neu5Ac(a2-8)Neu5Ac(a2-3)Gal(b1-3)GalNAc(b1-4)[Neu5Ac(a2-8)Neu5Ac(a2-3)]Gal(b1-4)Glc", "procedure,_shortened": "as §1"}, "[21]": {"target": "Neu5Ac(a2-8)Neu5Ac(a2-3)Gal(b1-4)GlcNAc", "procedure,_shortened": "as §1"}, "[22]": {"target": "Neu5Gc(a2-3)Gal(b1-4)GlcNAc(b1-3)Gal(b1-4)GlcNAc(b1-2)Man(a1-3)[Neu5Gc(a2-3)Gal(b1-4)GlcNAc(b1-3)Gal(b1-4)GlcNAc(b1-2)Man(a1-6)]Man(b1-4)GlcNAc(b1-4)GlcNAc", "procedure,_shortened": "as §1"}, "[23]": {"target": "Neu5Gc(a2-6)Gal(b1-4)GlcNAc", "procedure,_shortened": "as §1"}, "[24]": {"target": "Neu5Gc(a2-8)Neu5Gc(a2-3)Gal(b1-4)GlcNAc", "procedure,_shortened": "as §1"}},
  "note": "Many of the other results were omitted from the sample, so the strongest signals are more common in it than they were.",
  "data": [
    {"binder": "Gal 3C (Homo sapiens), P17931 (protein) YGAPAGPLIVPYNLPLPGGVVPRMLITILGTVKPNANRIALDFQRGNDVAFHFNPRFNENNRRVIVCNTKLDNNWGREERQSVFPFESGKPFKIQVLVEPDHFKVAVNDAHLLQYNHRVKKLNEISKLGISGDIDLTSASYTMI", "values": [
      {"measurement": "glycan array binding signal (z-score)", "setting": "[1]", "result": -0.244},
      {"measurement": "glycan array binding signal (z-score)", "setting": "[2]", "result": -0.289},
      {"measurement": "glycan array binding signal (z-score)", "setting": "[3]", "result": -0.291},
      {"measurement": "glycan array binding signal (z-score)", "setting": "[4]", "result": -0.289},
      {"measurement": "glycan array binding signal (z-score)", "setting": "[5]", "result": -0.274},
      {"measurement": "glycan array binding signal (z-score)", "setting": "[6]", "result": -0.2},
      {"measurement": "glycan array binding signal (z-score)", "setting": "[7]", "result": -0.279},
      {"measurement": "glycan array binding signal (z-score)", "setting": "[8]", "result": -0.196},
      {"measurement": "glycan array binding signal (z-score)", "setting": "[9]", "result": 4.63},
      {"measurement": "glycan array binding signal (z-score)", "setting": "[10]", "result": 4.02},
      {"measurement": "glycan array binding signal (z-score)", "setting": "[11]", "result": -0.286},
      {"measurement": "glycan array binding signal (z-score)", "setting": "[12]", "result": -0.331},
      {"measurement": "glycan array binding signal (z-score)", "setting": "[13]", "result": -0.322},
      {"measurement": "glycan array binding signal (z-score)", "setting": "[14]", "result": -0.237},
      {"measurement": "glycan array binding signal (z-score)", "setting": "[15]", "result": -0.298},
      {"measurement": "glycan array binding signal (z-score)", "setting": "[16]", "result": -0.065},
      {"measurement": "glycan array binding signal (z-score)", "setting": "[17]", "result": -0.191},
      {"measurement": "glycan array binding signal (z-score)", "setting": "[18]", "result": -0.327},
      {"measurement": "glycan array binding signal (z-score)", "setting": "[19]", "result": -0.3},
      {"measurement": "glycan array binding signal (z-score)", "setting": "[20]", "result": -0.226},
      {"measurement": "glycan array binding signal (z-score)", "setting": "[21]", "result": -0.266},
      {"measurement": "glycan array binding signal (z-score)", "setting": "[22]", "result": -0.152},
      {"measurement": "glycan array binding signal (z-score)", "setting": "[23]", "result": -0.31},
      {"measurement": "glycan array binding signal (z-score)", "setting": "[24]", "result": -0.336}
    ]}
  ]
}
